CYP2C19 inh: human CYP2C19 inhibition | CYP2C19 Supersomes, luciferin-H EGE luminescence, 30 min | inhibition, % at 5 µM | AID 778 | 21% of 96,000 active;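 active = CYP2C19 inhibition above a set limit at 5 µM in the primary screen, cut at about 50% in these data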;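 also: plate controls were negative control wells for no effect and 2.5 mM tranylcypromine positive control for full effect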
CYP2C9 inh: blocks human cytochrome P450 2C9 | inhibition, % at 5 µM | P11712 | AID 777 | 20% of 96,000 active | CYP2C9 Supersomes, luciferin-H conversion, luminescence;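 active = blocking of liver enzyme CYP2C9 beyond about 50% at 5 µM, limit read from the data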
CYP2C9 act: CYP2C9 (human) activation | P11712 | recombinant CYP2C9, luciferin-H conversion, luminescence; hits give high values; factor 1 = untreated enzyme, 0 = blocked | activation factor at 5 µM | 1.4% of 96,000 active | AID 1024;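 active = activation factor of 2 or more for CYP2C9 at a 5 µM dose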;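 also: 0 = sulfaphenazole-blocked wells and 1 = vehicle-only wells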
PLAP activator: human PLAP activation; P05187; purified PLAP enzyme, luminescent substrate read-out; hits give high values; activation fold at 20 µM; 1.2% of 96,000 active; AID 696; in the data active = activation fold above about 2
Target sequence (P05187 whole entry, looked up): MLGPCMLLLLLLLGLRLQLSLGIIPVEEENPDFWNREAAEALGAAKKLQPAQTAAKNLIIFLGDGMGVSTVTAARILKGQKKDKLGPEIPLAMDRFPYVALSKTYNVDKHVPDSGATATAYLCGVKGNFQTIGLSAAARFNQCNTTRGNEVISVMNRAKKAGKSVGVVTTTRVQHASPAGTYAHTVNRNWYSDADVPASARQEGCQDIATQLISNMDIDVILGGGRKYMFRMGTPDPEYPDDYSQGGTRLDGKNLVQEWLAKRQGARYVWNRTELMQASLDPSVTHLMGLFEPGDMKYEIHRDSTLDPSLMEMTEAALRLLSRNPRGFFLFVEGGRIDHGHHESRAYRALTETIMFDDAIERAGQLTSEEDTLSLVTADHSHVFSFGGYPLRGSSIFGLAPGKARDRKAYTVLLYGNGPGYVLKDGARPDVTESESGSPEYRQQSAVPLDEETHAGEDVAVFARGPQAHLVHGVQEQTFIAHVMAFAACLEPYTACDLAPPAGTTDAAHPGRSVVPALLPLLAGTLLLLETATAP
CYP2C19 act: increases human CYP2C19 enzyme activity; recombinant CYP2C19, luciferin-H EGE luminescence; hits give high values; 0 = fully inhibited enzyme, 1 = untreated enzyme; activation factor at 5 µM; 96,000 tested, under 10 active; AID 1025;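 active = activation factor of at least 2 at 5 µM in the primary screen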;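 also: 0 = wells with 2.5 mM tranylcypromine and 1 = vehicle-only wells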
* marks the source's active call; other numbers are inactive results. In the library only some 31% were active in any assay of this set; here they are far more common.

SMILES	CYP2C19 inh	CYP2C9 inh	CYP2C9 act	PLAP activator	CYP2C19 act
CC(C(=O)c1c[nH]c2ccccc12)N1CCc2ccccc2C1 (centres undefined)	45	76*	0.2	0.8	0.5
O=C(NC1CC2CCC(C1)N2Cc1nnnn1Cc1ccco1)NC12CC3CC(CC(C3)C1)C2 (centres undefined)	71*	54*	0.5	6.3	0.3
CN1CCC(OC(=O)C2c3ccccc3Oc3ccccc32)CC1	25	11	0.9	1.4	0.7
O=C(CNS(=O)(=O)c1ccc(Br)s1)N1CCC2(CC1)OCCO2	58*	27	0.7	1.1	0.4
O=C(c1ccc(CS(=O)(=O)c2ccccc2)o1)N1CCC2(CC1)OCCO2	81*	47	0.5	1.3	0.2
Cc1ccc(-c2nc3ccc(Cl)cc3n2OC(=O)N(C)C)cc1	-1	-4	1	0.8	1
O=C(c1cc(S(=O)(=O)N2CCCCC2)ccc1F)N1CCC2(CC1)OCCO2	3	22	0.8	1.1	1
O=C(c1ccc(CS(=O)(=O)c2ccc(Br)cc2)o1)N1CCC2(CC1)OCCO2	42	54*	0.5	1	0.6
c1ccc2c(CN3CCCCCCC3)c[nH]c2c1	0	6	0.9	0.9	1
O=C(c1ccccc1)c1cn(CC(=O)N2CCOCC2)c2ccccc12	41	53*	0.5	0.9	0.6
O=C(CN1CCN(Cc2cccc(Cl)c2)C1=O)N1CCC2(CC1)OCCO2	-18	5	0.9	0.9	1.2
O=C(c1csc2c1CCCCC2)N1CCC2(CC1)OCCO2	98*	-38	1.4	1	0
CN1C(=O)c2ccccc2Sc2ccc(C(=O)N3CCC4(CC3)OCCO4)cc21	0	28	0.7	1	1
CN1C(=O)N(C)C(=O)C2(Cc3c(nc4ccccn4c3=O)N3CCc4ccccc4C32)C1=O (centres undefined)	11	18	0.8	1	0.9
Cn1c2ccccc2c2c(C(=O)N3CCC4(CC3)OCCO4)cn(C3CCCCC3)c(=O)c21	51*	69*	0.3	1.5	0.5
O=P(Nc1ccccc1)(Nc1ccccc1)Oc1ccc(Cl)cc1	86*	81*	0.2	0.5	0.1
CCOc1ccc(C2(C#N)CC[N+](C)(C)CC2)cc1	-1	-6	1.1	0.9	1
O=C(c1cc2c(s1)-c1ccccc1OC2)N1CCC2(CC1)OCCO2	84*	25	0.8	1.6	0.2
O=C(CCS(=O)(=O)c1ccc(Br)cc1)N1CCC2(CC1)OCCO2	11	14	0.9	0.9	0.9
CSc1ncc(Cl)c(C(=O)O)n1	27	9	0.9	1	0.7
Cc1ccc(C2(O)CCN3CCCCC32)cc1 (centres undefined)	-8	-14	1.1	1.1	1.1
COc1ccc(C2SCC(=O)Nc3c2c(C)nn3-c2ccccc2)cc1 (centres undefined)	11	52*	0.5	1	0.9
CCn1cc(C(=O)c2ccccc2)c2ccccc21	28	-150	2.5*	0.8	0.7
Cn1c2ccccc2c2cnn(CC(=O)N3CCC4(CC3)OCCO4)c(=O)c21	57*	14	0.9	1.5	0.4
COC(=O)C1C2c3ccccc3OC1(C)N=c1s/c(=C/c3cnn(C)c3C)c(=O)n12 (centres undefined)	40	68*	0.3	1.6	0.6
SMILES	CYP2C19 inh	CYP2C9 inh	CYP2C9 act	PLAP activator	CYP2C19 act
COC(=O)CC1=C(C(=O)OC)C2(C(=O)N(C)c3ccccc32)C(C#N)=C(N)O1 (centres undefined)	-10	-10	1.1	1	1.1
O=C(c1cc2c(s1)CCCC2)N1CCC2(CC1)OCCO2	92*	30	0.7	1.2	0.1
CCOc1cc(/C=C2/C(=O)NC(=O)N(c3ccc(CC)cc3)C2=O)ccc1OC(=O)c1cccs1	59*	19	0.8	1.1	0.4
CN1CCN(CC(=O)Nc2ccc(Cl)cc2C(=O)c2ccccc2)CC1	4	3	1	1.5	1
O=C(Cn1ncc2c3ccccc3n(Cc3cccc(Cl)c3)c2c1=O)N1CCC2(CC1)OCCO2	79*	91*	0.1	1.5	0.2
Cc1ccc(-n2nc(C)c3c2NC(=O)CSC3c2ccc3c(c2)OCO3)cc1 (centres undefined)	34	44	0.6	1.4	0.7
Cc1cccc(CS(=O)(=O)Cc2ccc(C(=O)N3CCC4(CC3)OCCO4)o2)c1	33	58*	0.4	1.4	0.7
CCCCCCCSc1cc(OC)c(CCNC)cc1OC	81*	2	1	1.5	0.2
CCOC(=O)Cn1cc([N+](=O)[O-])nc1[N+](=O)[O-]	0	-2	1	0.9	1
O=C(c1cccc(N2CCCC2=O)c1)N1CCC2(CC1)OCCO2	2	-19	1.2	1.2	1
CC(=O)Nc1cc(C(=O)N2CCC3(CC2)OCCO3)ccc1Sc1ccc(C)cc1	41	36	0.6	1.5	0.6
COc1ccc(CCn2c(O)c(C=NCCCN(C)C)c(=O)[nH]c2=O)cc1OC	1	22	0.8	0.9	1
CCOc1cccc(OCC)c2c(C)[n+](CC3CCCO3)c(C)c1-2 (centres undefined)	39	28	0.7	1.1	0.6
CN1CCc2nc3ccc(F)cc3c(C(N)=O)c2C1	-9	0	1	1	1.1
CC12CNCC(C)(CNC1)C2O (centres undefined)	-21	-12	1.1	1.1	1.2
CC(C)c1ccc(N2C(=O)NC(=O)/C(=C\c3cnc(-c4ccccc4)nc3)C2=O)cc1	28	24	0.8	1.1	0.7
OC(c1ccccc1)(c1ccccc1)C1CCNCC1	3	60*	0.4	0.7	1
O=c1c2ccccc2[nH]c(=S)n1-c1ccc2c(c1)OCO2	97*	83*	0.2	0.9	0
O=C(Nc1ccccc1)Oc1ccccc1	31	12	0.9	0.8	0.7
CCCCCSc1cc(OC)c(CCNC)cc1OC	62*	11	0.9	1.1	0.4
CC(=O)C1C2c3ccccc3OC1(C)N=c1s/c(=C/c3cnn(C)c3)c(=O)n12 (centres undefined)	6	26	0.7	1.4	0.9
O=C(O)C1CN2CCC1CC2 (centres undefined)	-4	-14	1.1	0.9	1
Cc1cccc(CN2CCN(CC(=O)N3CCC4(CC3)OCCO4)C2=O)c1	0	11	0.9	1.6	1
Cc1c2cnn(CC(=O)N3CCC4(CC3)OCCO4)c(=O)c2c(C)n1Cc1ccccc1F	24	42	0.6	1.4	0.8
O=c1c2ccccc2nc(CSc2ncnc3nc[nH]c23)n1-c1ccc(Cl)c(Cl)c1	28	44	0.6	1.6	0.7
Cc1cccc(C)c1NC(=O)CN(C)CC(=O)Nc1ccc(C#N)c(Cl)c1	36	53*	0.5	1.1	0.6
Cc1ccc(C(c2nnnn2Cc2ccccc2)N2CC=C(c3ccc(F)cc3)CC2)cc1 (centres undefined)	70*	50*	0.5	0.8	0.3

High-throughput results from PubChem.
